Drawing on PubChem BioAssay (NCATS), this text covers Potency for 39 compounds.

Structures are written as SMILES. Records with an inconclusive call do not appear. Entries that show only a call come without a potency. Active and inactive are the calls of the source. Calls follow the shape of the dose curve; as a rule, active = well fitted inhibition curve with a large enough effect; inconclusive = small, poorly fitted or top-dose-only effect; inactive = flat fitted curve, though single readings scatter. Where a SMILES comes first, the peptide text is derived from it. Bridges are numbered along the chain shown (N, C = ends). [ ]: non-standard residue; d: D form. The star is where a group is joined. X2 = CC[C@H](C)CCCCC(=O)*; Dab = NCC[C@H](N)C(=O)O
Potency is read from the fitted curve at half-maximal effect.

The nature of the assay: P-glycoprotein substrates identified in KB-8-5-11 adenocarcinoma cell line, qHTS therapeutic library screen (AID 1346987). Also: nearly all actives have a fitted effect of over 65% in size. As to conditions: KB-8-5-11 (P-gp overexpressing) viability, CellTiter-Glo, 72 h; series mostly up to 44.5 µM. Summed up: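 P-gp-mediated resistance screen: KB-8-5-11 cells treated 72 h with compounds in dose-response. CellTiter-Glo viability.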
(In general: In qHTS, concentration-response curves come from the screen itself.)
Turning to `Nc1nc2c(cnn2CCCc2ccc(O)cc2)c2nc(-c3ccco3)nn12`, the Potency result was “inactive”.

In the case of `COc1ccc(S(=O)(=O)n2cnc3cc(C)c(C)cc32)cc1`, the Potency result is “inactive”.

`Cc1cc(C)c(S(=O)(=O)n2cc(C)cc2C)c(C)c1`: the Potency entry is “inactive”.

`C=CC(=O)Nc1ccc2ncnc(Nc3cccc(Br)c3)c2c1`: the Potency was 8.2 µM (active).

Consider `CN(C)N(C)C(=O)[C@@]1(Cc2ccccc2)CCCN(C(=O)[C@@H](Cc2c[nH]c3ccccc23)NC(=O)C(C)(C)N)C1`, for which the Potency result was “inactive”.

On to `C/C=C(\C)[C@@H]1C(C)=C[C@@H]2[C@H]([C@@H]1/C=C/C=C/C(=O)O)[C@@H](C)CC[C@@H]2O`, for which the Potency was 11.4 µM (active).

With `CCOC(=O)Nc1ccc2c(c1)N(C(=O)CN(C)C)c1ccccc1CC2`, the Potency result was “inactive”.

Consider `Cc1cc2ncc(C(=O)NCC(C)(C)NCC(=O)N3CCC[C@H]3C#N)cn2n1`, for which the Potency entry was “inactive”.

As for `C[C@H](/C=C/[C@H](C)C(C)(C)O)[C@H]1CC[C@H]2/C(=C/C=C3C[C@@H](O)C[C@H](O)C3)CCC[C@]12C`, the Potency was 8.2 µM (active).

With `Cc1c(C2=CCN(C(=O)N(C)C(C)C)CC2)nnn1-c1cccnc1F`, the Potency result is “inactive”.

As for `CNCc1cc(-c2ccccc2F)n(S(=O)(=O)c2cccnc2)c1`, the Potency entry is “inactive”.

Consider `C=C1/C(=C/C=C2\CCC[C@]3(C)[C@@H]([C@H](C)/C=C/[C@H](O)C4CC4)CC[C@@H]23)C[C@@H](O)C[C@@H]1O`, for which the Potency entry was “inactive”.

Consider `Cn1c(CO)c(-c2ccccc2)c2cc([N+](=O)[O-])ccc21`, for which the Potency result was “inactive”.

Consider `CCC/C=C\C=C/CCc1cc(O)c([C@@H]2O[C@H](CO)[C@@H](O)[C@H](O)[C@H]2O)c(O)c1C(=O)OC`, for which the Potency entry was “inactive”.

Regarding `CC(C(=O)O)c1ccc(C2CCCCC2)c2ccccc12` (centres undefined), the Potency entry is “inactive”.

On to `COc1cc2c(cc1OCCCN1CCCC1)N=C(N)C21CCC1`, for which the Potency result was “inactive”.

Regarding `C[N+](C)(CCCCCC[N+](C)(C)C1c2ccccc2-c2ccccc21)C1c2ccccc2-c2ccccc21`, the Potency result was “inactive”.

For `COc1ccc(OC)c(-c2ccc(NC(=O)c3ccncc3F)cc2)c1`, the Potency entry was “inactive”.

On to `COC(=O)C(Cc1ccc(OCCn2c(=O)sc3cc(C(=O)c4ccccc4)ccc32)cc1)C(=O)OC`, for which the Potency result was “inactive”.

Take `FC(F)(F)c1ccc(CNc2ccc(Cc3c[nH]c4ncc(Cl)cc34)cn2)cn1`: the Potency was 14.6 µM (active).

As for `CCC(=O)O`, the Potency entry was “inactive”.

Regarding `CCC(c1ccccc1)c1noc(CCN(CC)CC)n1` (centres undefined), the Potency result was “inactive”.

Regarding `C[C@@H](Nc1ncnc2[nH]c(-c3ccc(O)cc3)cc12)c1ccccc1`, the Potency was 8.2 µM (active).

On to `Clc1ccc(Nc2nc3ccccc3c3nc(C4CCCCC4)[nH]c23)cc1Cl`, for which the Potency is 16.4 µM (active).

With `COC(=O)C[C@](O)(CCCC(C)(C)O)C(=O)O[C@@H]1C(OC)=CC23CCCN2CCc2cc4c(cc2[C@H]13)OCO4` (some centres undefined), the Potency was 13 µM (active).

Regarding `CC/C=C\CC1C(=O)C=CC1(CCCCC1CCC(=O)O1)OC(C)=O` (centres undefined), the Potency entry is “inactive”.

With `NCCCNCCCCNC(=O)C(O)NC(=O)CCCCCCN=C(N)N` (centres undefined), the Potency result is “inactive”.

Regarding `C=C1CC[C@@H]2[C@](C)(CO)[C@H](O)CC[C@@]2(C)[C@@H]1CC(=O)C1=CCOC1=O`, the Potency result was “inactive”.

Take `O=C(Nc1nc2cc(C(F)(F)F)cc(NC3CC3)n2n1)c1cccnc1`: the Potency is 2.91 µM (active).

Regarding `CC[C@H](C)CCCCC(=O)N[C@@H](CCN)C(=O)N[C@H](C(=O)N[C@@H](CCN)C(=O)N[C@H]1CCNC(=O)[C@H]([C@@H](C)O)NC(=O)[C@H](CCN)NC(=O)[C@H](CCN)NC(=O)[C@H](CC(C)C)NC(=O)[C@@H](CC(C)C)NC(=O)[C@H](CCN)NC1=O)[C@@H](C)O` (X2-[Dab]T[Dab][Dab][Dab][dL]L[Dab][Dab]T; lactam 4-C), the Potency result was “inactive”.

With `C/C=C/C1=CC2=C(CO1)C(=O)C(C)(OC(=O)c1c(C)cc(O)cc1OC)C(O)C2` (centres undefined), the Potency result is “inactive”.

Consider `CCCCCC(O)/C=C/C=O` (centres undefined), for which the Potency result is “inactive”.

Turning to `C/C=C(\C)C(=O)OC1C(C)C2(O)C(C=C(CO)CC3(O)C(=O)C(C)=CC32)C2C(C)(C)C12OC(C)=O` (centres undefined), the Potency result is “inactive”.

Turning to `O=P(O)(O)OC(Cn1cncn1)(Cn1cncn1)c1ccc(F)cc1F`, the Potency entry is “inactive”.

Regarding `CCc1ccccc1OC[C@@H](O)CN[C@H]1CCCc2ccccc21`, the Potency was 20.6 µM (active).

In the case of `C=C1C(=O)O[C@@H]2[C@H]1CCC(C)=C(CCC(=O)O)[C@@]2(C)O`, the Potency result is “inactive”.

Turning to `CCCCCCCC/C=C\CCCCCCCC(=O)OC[C@@H](O)[C@H]1OC[C@H](O)[C@H]1O`, the Potency result was “inactive”.

On to `COc1ccc2c(c1O[C@H]1CCNC1)CCC2`, for which the Potency result is “inactive”.

With `O=C(OCCO)c1ccccc1O`, the Potency entry is “inactive”.
